Columns and labels:
Format in all cases: functional
Plasmodium falciparum [1] = test: GSK_TCMDC: Inhibition of Plasmodium falciparum 3D7 in whole red blood cells, using parasite LDH activity as an index of growth. Test compounds present at 2uM
Plasmodium falciparum [2] = test: GSK_TCMDC: Inhibition of Plasmodium falciparum Dd2 in whole red blood cells, using parasite LDH activity as an index of growth. Test compounds present at 2uM
HepG2 = test: GSK_TCMDC: Percent inhibition of human HepG2 cell line. Test compounds present at 10uM.

Cc1cc(O)c(CN(C)Cc2ccc3c(c2)OCCO3)cc1C(C)C
Inhibition (Plasmodium falciparum [1]): 98%
Inhibition (Plasmodium falciparum [2]): 47%
Inhibition (HepG2): 10%

CN=C(S)NN=C(C)c1ccccn1
Inhibition (Plasmodium falciparum [1]): 98%
Inhibition (Plasmodium falciparum [2]): 99%
Inhibition (HepG2): 64%

O=C(NCCCCCN1CCC(c2ccc(O)cc2)CC1)c1ccc(-c2ccccc2)cc1
Inhibition (Plasmodium falciparum [1]): 92%
Inhibition (Plasmodium falciparum [2]): 0%
Inhibition (HepG2): 28%

O=C(O)C(F)(F)F.c1ccc(CNCc2ccc(-c3ccc(-c4nc5ccccc5[nH]4)cc3)cc2)cc1
Inhibition (Plasmodium falciparum [1]): 100%
Inhibition (Plasmodium falciparum [2]): 93%
Inhibition (HepG2): 32%

Cc1c(Cc2ccccc2Br)cnc2nc(N)nc(N)c12.Cl
Inhibition (Plasmodium falciparum [1]): 88%
Inhibition (Plasmodium falciparum [2]): 97%
Inhibition (HepG2): 67%

Cc1cc(N/N=C/c2ccccc2[N+](=O)[O-])c2ccccc2n1
Inhibition (Plasmodium falciparum [1]): 100%
Inhibition (Plasmodium falciparum [2]): 100%
Inhibition (HepG2): 10%

Cc1ccc(NC(=O)c2ccc(-c3cc4cc(Cl)c(Cl)cc4[nH]3)cc2)cc1OCCN1CCCC1.O=C(O)C(F)(F)F
Inhibition (Plasmodium falciparum [1]): 100%
Inhibition (Plasmodium falciparum [2]): 90%
Inhibition (HepG2): 7%

O=C(Nc1ccc(Cl)c(Cl)c1)Nc1ccc2c(c1)CCNCC2.O=C(O)C(F)(F)F
Inhibition (Plasmodium falciparum [1]): 86%
Inhibition (Plasmodium falciparum [2]): 37%
Inhibition (HepG2): 13%

CC(C)(CNCc1ccc(OC(F)(F)F)cc1)c1nc(-c2ccc(Cl)c(O)c2)c(-c2ccncc2)[nH]1.Cl
Inhibition (Plasmodium falciparum [1]): 100%
Inhibition (Plasmodium falciparum [2]): 99%
Inhibition (HepG2): 38%

Cc1cc(NC2CCN(Cc3ccccc3)CC2)nc(NCCCCc2ccccc2)n1
Inhibition (Plasmodium falciparum [1]): 100%
Inhibition (Plasmodium falciparum [2]): 60%
Inhibition (HepG2): 65%

CCOc1cc(NCCSCc2nc[nH]c2C)nc2ccccc12
Inhibition (Plasmodium falciparum [1]): 92%
Inhibition (Plasmodium falciparum [2]): 10%
Inhibition (HepG2): 4%

OC(CNCc1ccccc1OCc1ccccc1)c1cc(C(F)(F)F)cc(C(F)(F)F)c1 (centres undefined)
Inhibition (Plasmodium falciparum [1]): 100%
Inhibition (Plasmodium falciparum [2]): 99%
Inhibition (HepG2): 3%

Cn1c(N)c(C(=O)CSc2ncc(-c3ccc(F)cc3)n2Cc2ccccc2)c(=O)n(C)c1=O
Inhibition (Plasmodium falciparum [1]): 88%
Inhibition (Plasmodium falciparum [2]): 66%
Inhibition (HepG2): 11%

COc1ccc(N2CCN(CCCCNC(=O)c3ccc(NC(=O)c4cc(C(F)(F)F)cc(C(F)(F)F)c4)cc3)CC2)cc1OC
Inhibition (Plasmodium falciparum [1]): 100%
Inhibition (Plasmodium falciparum [2]): 100%
Inhibition (HepG2): 9%

Cn1c(NC(=O)c2ccc(CNC(=O)c3ccc(O)c(-c4ccc(Cl)c(Cl)c4)c3)cc2)nc2ccccc21
Inhibition (Plasmodium falciparum [1]): 94%
Inhibition (Plasmodium falciparum [2]): 74%
Inhibition (HepG2): 20%

CC(C)n1c(C2CCN(CC3CCN(C(=O)/C=C/c4ccc(Cl)c(Cl)c4)CC3)CC2)nc2ccccc21
Inhibition (Plasmodium falciparum [1]): 94%
Inhibition (Plasmodium falciparum [2]): 7%
Inhibition (HepG2): 36%

CC(=O)Nc1ccc(CN2CCC(NC(=O)c3cc(-c4ccc(N(C)C)cc4)cs3)C2)cc1.O=C(O)C(F)(F)F (centres undefined)
Inhibition (Plasmodium falciparum [1]): 83%
Inhibition (Plasmodium falciparum [2]): 1%
Inhibition (HepG2): 15%

COc1cccc(CNCC(C)(C)c2nc(-c3ccc(Cl)c(O)c3)c(-c3ccncc3)[nH]2)c1.Cl
Inhibition (Plasmodium falciparum [1]): 100%
Inhibition (Plasmodium falciparum [2]): 98%
Inhibition (HepG2): 74%

COc1cc(NC(=O)c2sc(-c3ccc(Cl)cc3)cc2NC(=O)CN2CCCC2)ccc1OCCN1CCCC1.Cl
Inhibition (Plasmodium falciparum [1]): 86%
Inhibition (Plasmodium falciparum [2]): 79%
Inhibition (HepG2): 29%

COc1cc(Nc2ccnc3ccc(C(F)(F)F)cc23)cc(OC)c1OC
Inhibition (Plasmodium falciparum [1]): 100%
Inhibition (Plasmodium falciparum [2]): 100%
Inhibition (HepG2): 15%

COc1cccc(OC2CCN(C(=O)c3cc(C(C)(C)C)nn3Cc3ccccc3)CC2)c1
Inhibition (Plasmodium falciparum [1]): 100%
Inhibition (Plasmodium falciparum [2]): 98%
Inhibition (HepG2): 3%

COc1ccc(C2c3cc(OC)c(OC)cc3C(=NO)C2C)cc1OC (centres undefined)
Inhibition (Plasmodium falciparum [1]): 90%
Inhibition (Plasmodium falciparum [2]): 6%
Inhibition (HepG2): 20%

COc1ccc(NC(=O)/C=C/c2ccc(-c3ccccc3)cc2)cc1N1CCN(C)CC1.O=C(O)C(=O)O
Inhibition (Plasmodium falciparum [1]): 90%
Inhibition (Plasmodium falciparum [2]): 46%
Inhibition (HepG2): 21%

CCc1c(C(=O)NC2CCC(N3CCC(c4ccccc4OC)CC3)CC2)[nH]c2ccc(OC)cc12 (centres undefined)
Inhibition (Plasmodium falciparum [1]): 100%
Inhibition (Plasmodium falciparum [2]): 99%
Inhibition (HepG2): 43%

O=C(CCCCCNC(=O)c1ccc(O)c(-c2ccc(Cl)c(Cl)c2)c1)NCCN1CCCC1
Inhibition (Plasmodium falciparum [1]): 90%
Inhibition (Plasmodium falciparum [2]): 2%
Inhibition (HepG2): 0%

O=C(/C=C/c1ccc(Cl)c(Cl)c1)NCCCCCN1CCC(NC(=S)Nc2cccc(Cl)c2)CC1
Inhibition (Plasmodium falciparum [1]): 99%
Inhibition (Plasmodium falciparum [2]): 43%
Inhibition (HepG2): 24%

Cc1cc2c(cc1C(F)(F)F)N(C(=O)Nc1cc(C(=O)NC3CCN(Cc4ccccc4)C3)cc(C(F)(F)F)c1)CC2.Cl (centres undefined)
Inhibition (Plasmodium falciparum [1]): 100%
Inhibition (Plasmodium falciparum [2]): 97%
Inhibition (HepG2): 22%

COc1ccc(CCn2c(=N)c(C(=O)NCc3ccccc3)cc3c(=O)n4ccccc4nc32)cc1
Inhibition (Plasmodium falciparum [1]): 100%
Inhibition (Plasmodium falciparum [2]): 18%
Inhibition (HepG2): 14%

Source: ChEMBL document CHEMBL1157539, “Thousands of chemical starting points for antimalarial lead identification” (Nature, 2010)
